Source: PubChem BioAssay (EPA / NIEHS)
Inconclusive results are not listed. Activity calls are given as the source filed them. The calls were made as follows: active = hit-call score of the fitted dose curve at least 0.9, where 1 is the maximum; inconclusive = response in the unintended direction; inactive = score below 0.9.

Assays:
[1] = Tanguay_ZF_120hpf_OTIC_legacy: (Legacy) Oregon State University Tanguay Lab 120 Hour Post-fertilization zebrafish Assay for Otic Vesicle Malformation (AID 2283639)
In short: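 Wild-type zebrafish larvae, whole-embryo exposure from early stage to 120 hpf at 28C. Binary brightfield scoring of otic vesicle morphology, fitted in the positive direction against the DMSO baseline.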

[2] = Tanguay_ZF_120hpf_PE_legacy: (Legacy) Oregon State University Tanguay Lab 120 Hour Post-fertilization zebrafish Assay for Pericardial Edema (AID 2283640);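 as to AC50: potency for increased incidence of pericardial edema versus DMSO baseline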
In short: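 Embryos from wild-type 5D adults were staged, then dosed in 0.64% DMSO. They were kept sealed in the dark at 28C until 120 hpf. Pericardial edema was then recorded as present or absent.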

[3] = Tanguay_ZF_120hpf_BRAI_legacy: (Legacy) Oregon State University Tanguay Lab 120 Hour Post-fertilization zebrafish Assay for Brain Malformation (AID 2283641)
In short: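 Wild-type 5D larvae, static waterborne exposure to 120 hpf, 28C, 0.64% v/v DMSO. Brightfield scoring of brain defects, binary; dead embryos excluded. Positive ctrl 5uM trimethyltin chloride.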

[4] = Tanguay_ZF_120hpf_SOMI_legacy: (Legacy) Oregon State University Tanguay Lab 120 Hour Post-fertilization zebrafish Assay for Somite Malformation (AID 2283647)
In short: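 Read-out: presence or absence of somite malformation in 120 hpf larvae, gain-of-signal relative to DMSO baseline. Embryos lacked chorion (pronase, 4 hpf) and were exposed statically from 6 hpf at 28C; dead larvae not scored.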

[5] = Tanguay_ZF_120hpf_PFIN_legacy: (Legacy) Oregon State University Tanguay Lab 120 Hour Post-fertilization zebrafish Assay for Pectoral Fin Malformation (AID 2283648);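 also: each larva judged yes or no for fin defect by brightfield with dead larvae skipped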
In short: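 Binary pectoral fin malformation call at 120 hpf by brightfield microscopy; 5D wild-type zebrafish, chorion removed at 4 hpf, one embryo per well from 6 hpf, static exposure at 28C; DMSO (0.64% final) as baseline.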

[6] = Tanguay_ZF_120hpf_PIG_legacy: (Legacy) Oregon State University Tanguay Lab 120 Hour Post-fertilization zebrafish Assay for Pigmentation Malformation (AID 2283650);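 also: dechorionated Tropical 5D zebrafish embryos exposed singly from 6 to 120 hpf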
In short: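 Brightfield scoring of pigmentation malformation at 120 hpf, recorded as binary present/absent per larva. Exposure: dechorionated 5D wild-type embryos, one per well, static from 6 hpf at 28C, final DMSO 0.64% (vol/vol). Dead embryos not scored.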

[7] = Tanguay_ZF_120hpf_CIRC_legacy: (Legacy) Oregon State University Tanguay Lab 120 Hour Post-fertilization zebrafish Assay for Circulatory Malformation (AID 2283651)
In short: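 Binary circulatory-malformation call at 120 hpf via brightfield imaging, relative to DMSO controls. Embryos (5D strain, chorion removed) received static, light-shielded exposure at 28C.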

[8] = Tanguay_ZF_120hpf_CFIN_legacy: (Legacy) Oregon State University Tanguay Lab 120 Hour Post-fertilization zebrafish Assay for Caudal Fin Malformation (AID 2283649)
In short: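 Binary presence or absence of caudal fin malformation at 120 hpf, read by brightfield microscopy, with DMSO as baseline. Larvae came from 5D wild-type embryos exposed statically from 6 hpf at 28C after pronase dechorionation.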

Measured: AC50

Cc1nccn1-c1ccc(Sc2cccc(C3(C(N)=O)CCOCC3)c2)cc1
inactive: [1] | [2] | [3] | [4] | [5] | [6] | [7]

O=S1(=O)CCCO1
inactive: [1] | [2] | [3] | [4] | [5] | [8] | [6] | [7]

O=C(O)[C@H](O)[C@@H](O)C(=O)O
inactive: [1] | [2] | [3] | [4] | [5] | [8] | [6] | [7]

CCc1ccc(O)c(C(C)(C)C)c1
inactive: [1] | [2] | [3] | [4] | [5] | [8] | [6] | [7]

COCc1nnc(-c2ccc[n+]([O-])c2)n1-c1c(Cl)c(Cl)cc2[nH]c(=O)c(=O)[nH]c12
inactive: [1] | [2] | [4] | [8] | [6] | [7]

CCCCCCCCCCCCCCCCOS(=O)(=O)O
inactive: [2] | [3] | [4] | [5] | [8] | [6] | [7]

C[C@]12C=CC(=O)C=C1CC[C@H]1[C@@H]3C[C@@H](O)[C@](O)(C(=O)CO)[C@@]3(C)C[C@H](O)[C@@]12F
inactive: [2] | [3] | [4] | [5] | [8] | [6]

CCCCCCCCCCCCCCO
inactive: [1] | [2] | [3] | [4] | [5] | [8] | [7]

Cc1nc(-c2ccccn2)ncc1C(=O)Nn1cc(C)c2cc(F)ccc21
inactive: [1] | [2] | [3] | [4] | [5] | [8] | [6] | [7]

CC(=O)c1ccccc1
inactive: [1] | [2] | [3] | [4] | [5] | [8] | [6] | [7]

OC[C@H]1O[C@@H]2O[C@H]3[C@H](O)[C@@H](O)[C@@H](O[C@H]4[C@H](O)[C@@H](O)[C@@H](O[C@H]5[C@H](O)[C@@H](O)[C@@H](O[C@H]6[C@H](O)[C@@H](O)[C@@H](O[C@H]7[C@H](O)[C@@H](O)[C@@H](O[C@H]1[C@H](O)[C@H]2O)O[C@@H]7CO)O[C@@H]6CO)O[C@@H]5CO)O[C@@H]4CO)O[C@@H]3CO
inactive: [2] | [3] | [4] | [5] | [8] | [6] | [7]

CCCCCCCC/C=C\CCCCCCCC(=O)OC[C@@H](O)[C@H]1OC[C@H](O)[C@H]1O
inactive: [1] | [2] | [4] | [8] | [6] | [7]

OC(CCl)CCl
inactive: [1] | [2] | [3] | [4] | [5] | [6] | [7]

Cn1cc[nH]c1=S
inactive: [1] | [2] | [3] | [4] | [8] | [6] | [7]

OCc1ccccc1
inactive: [1] | [2] | [3] | [4] | [5] | [8] | [6] | [7]

COS(C)(=O)=O
inactive: [1] | [2] | [3] | [4] | [5] | [8] | [6] | [7]

OCCNCCO
inactive: [1] | [2] | [3] | [4] | [5] | [8] | [6] | [7]

NC(=O)N1c2ccccc2C=Cc2ccccc21
inactive: [2] | [3] | [4] | [5] | [8] | [6] | [7]

NC(=O)NN=Cc1ccc([N+](=O)[O-])o1
inactive: [2] | [3] | [4] | [5] | [8] | [6] | [7]

Cc1ccc(S(=O)(=O)NC(=O)NN2CCCCCC2)cc1
inactive: [2] | [3] | [4] | [5] | [8] | [6] | [7]

CCCCC(CC)C(=O)OCCOCCOCCOC(=O)C(CC)CCCC (stereo not drawn)
inactive: [1] | [2] | [3] | [4] | [5] | [8] | [6] | [7]

COc1cc(C(C)C)c2c(c1)S(=O)(=O)N(COc1cc(=O)n3cccc(OCCN4CCCCC4)c3n1)C2=O
active: [1] 15.3 µM | [2] 20 µM
inactive: [3] | [4] | [5] | [8] | [7]

NNC(=O)c1ccncc1
inactive: [2] | [3] | [4] | [5] | [8] | [6]

Cc1ncc([C@@H](CCCCCCc2ccc3c(n2)NCCC3)CC(=O)O)cn1
inactive: [1] | [2] | [3] | [4] | [8] | [6] | [7]

C[C@@H](Oc1ccc(CNC(=O)c2cccnc2Oc2ccc3c(c2)OCO3)c(F)c1)C(=O)O
inactive: [1] | [2] | [3] | [4] | [5] | [8] | [6]

CCCc1ccccc1
inactive: [1] | [2] | [3] | [4] | [5] | [8] | [6] | [7]

O=C1CN(N=Cc2ccc([N+](=O)[O-])o2)C(=O)N1
inactive: [1] | [3] | [4] | [5] | [7]

NC(=O)N(O)[C@@H]1COc2cc(OCc3ccccc3)ccc21
inactive: [2] | [3] | [4] | [5] | [8]

CCN(CC)C(=S)SSC(=S)N(CC)CC
active: [2] 1.22 µM | [4] 0.619 µM | [7] 5.12 µM
inactive: [1] | [3] | [5] | [8] | [6]

CC(C)c1nnc2ccc(-c3ocnc3-c3cc(F)ccc3F)cn12
inactive: [2] | [3] | [4] | [5] | [8] | [6] | [7]

c1ccc2c(c1)-c1cccc3c1c-2cc1ccccc13
inactive: [1] | [3] | [4] | [5] | [8] | [6] | [7]

c1ccc2ncccc2c1
inactive: [1] | [2] | [3] | [4] | [5] | [8] | [6] | [7]
